# AMA1-RON2 inh: AMA1-RON2 (P. falciparum) interaction inhibition. AlphaScreen AMA1-biotinylated RON2 peptide binding. AID 720542. 360,000 compounds, 0.2% hits. Potency, µM (titrated, usually from 58.2 µM), actives largely listed as inhibitors; further: nearly all actives have a fitted effect of over 45% in size
#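 AMA1 (3D7) with his tag at 25 nM final met compounds first, then biotinylated RON2 peptide at 25 nM; detection used donor plus acceptor beads, 10 µg/mL apiece, read by AlphaScreen after 30 min at room temperature.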
# RE007 growth inh: less growth of the S. pombe RE007 Vpr strain. AID 651644. Potency, µM (titrated, usually from 92.2 µM), hits mostly inhibitors. 360,000 compounds, 0.21% hits. S. pombe RE007 Vpr strain, BacTiter-Glo ATP luminescence, 24 h; active means well fitted falling curve with a large enough effect; inconclusive means small, poorly fitted or top-dose-only effect; inactive means no such curve, though single readings can be large or run the other way; further: nearly all actives have a fitted effect of over 50% in size
#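 Fission yeast strain RE007, carrying one chromosomally integrated HIV-1 vpr copy, was seeded at OD 0.01 in PMG+AL medium with 23 nL pinned compound. After 24 h at 30 °C and 99% humidity, viability was read by BacTiter-Glo luminescence.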
# TbPYK inhibitor: inhibitors of Trypanosoma brucei pyruvate kinase | Potency, µM (titrated, usually from 76.8 µM), hits mostly inhibitors | 410,000 compounds, 0.12% hits | TbPYK enzyme, Kinase-Glo Plus ATP luminescence, 45 min; further: nearly all actives have a fitted effect of over 50% in size
#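 Quantitative HTS: titrated library compounds versus trypanosomal pyruvate kinase in TEA buffer (pH 7.2) containing KCl, MgCl2, BSA and Tween-20. Reactions were initiated with ADP, 130 uM final. Kinase-Glo Plus luminescence was read after 45 min at RT.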
# Sm TGR block: inhibitors of Schistosoma mansoni thioredoxin glutathione reductase. AID 485364. purified TGR, DTNB reduction, TNB absorbance 405 nm. Potency, µM (doses to about 114 µM), usual class: inhibitors. 360,000 compounds, 3% hits; further: nearly all actives have a fitted effect of over 60% in size
#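 TGR 20 nM + NADPH 100 uM (dispensed conc.), cpd preinc 15 min RT; start with NADPH (500 uM addition) then DTNB (15 mM addition). Kinetic TNB absorbance, 405 nm filter. Four-parameter Hill fit across titration.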
# LmPK inh: inhibitors of Leishmania mexicana pyruvate kinase | Potency, µM (series often up to 57.5 µM), actives largely listed as inhibitors | AID 1721 | purified LmPK, Kinase-Glo ATP luminescence, 1 h | 290,000 compounds, 0.37% hits
# Target sequence (Q27686 whole entry, looked up): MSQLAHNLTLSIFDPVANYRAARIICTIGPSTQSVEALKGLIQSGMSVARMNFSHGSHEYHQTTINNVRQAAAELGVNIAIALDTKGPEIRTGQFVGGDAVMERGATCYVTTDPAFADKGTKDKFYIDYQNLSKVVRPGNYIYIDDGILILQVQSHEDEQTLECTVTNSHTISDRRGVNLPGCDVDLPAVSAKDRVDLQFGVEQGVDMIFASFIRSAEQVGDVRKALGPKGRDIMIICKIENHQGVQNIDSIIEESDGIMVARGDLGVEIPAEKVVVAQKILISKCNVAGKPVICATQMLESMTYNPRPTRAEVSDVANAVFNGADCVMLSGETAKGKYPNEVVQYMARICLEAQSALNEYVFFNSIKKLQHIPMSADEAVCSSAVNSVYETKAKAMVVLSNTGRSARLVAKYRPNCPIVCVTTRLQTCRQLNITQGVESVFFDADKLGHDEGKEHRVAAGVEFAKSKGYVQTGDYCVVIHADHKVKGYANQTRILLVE
#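 qHTS format; LmPK 0.1 nM; substrates PEP 0.5 mM and ADP 0.1 mM. One-hour room-temperature incubation, then coupled luciferase luminescence; 0.5 nM enzyme wells mark activation.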
# A number is an active result; 0 = inactive; ? = inconclusive; - = no result shown; [ ] = another dose, or the depositor's remark. This is a sample that favours compounds with a hit; in the whole collection about 3.2% have one here. Unless noted, the call rests on the fitted dose curve; in most records, active means well fitted curve in the direction sought with a large enough effect; inconclusive means small, poorly fitted or top-dose-only effect, or another doubt; inactive means no such curve, though single readings can be large; an effect the other way counts as inactive or inconclusive.
SMILES,AMA1-RON2 inh,RE007 growth inh,TbPYK inhibitor,Sm TGR block,LmPK inh
CC(=O)c1cccc(NC(=O)c2ccc([N+](=O)[O-])o2)c1,0,0,0,-,-
CC(C)(C)C(=O)NCC(c1ccc2c(c1)OCO2)N1CCOCC1 (stereo not drawn),-,-,0,0,-
O=C(O)c1cccc(NC(=S)NC(=O)c2ccc3ccccc3c2)c1,0,0,0,25µM,0
CCCc1cc(NC(=O)CCl)n(-c2ccccc2)n1,0,0,0,10µM,0
N#CC(C#N)=Cc1ccc(N2CCOCC2)cc1,0,0,0,3.2µM,0
Nc1cc(C(F)(F)F)ccc1C(=O)O,-,-,-,0,0
CC(=O)c1cccc(NC(=O)Cc2ccc(NC(=O)N3CCCCc4ccccc43)cc2)c1,-,-,0,0,-
N#CC(C#N)=Cc1ccc(OCC(=O)N2CCOCC2)cc1,0,0,0,2.5µM,0
Cc1ccc(/C=C/c2onc(C)c2S(=O)(=O)N2CCC(C(=O)N3CC(C)Oc4ccccc43)CC2)cc1 (stereo not drawn),-,-,0,0,-
O=C(Nc1ccc(Cl)cc1C(=O)c1ccccc1)c1ccccc1Br,-,-,0,0,-
COc1cccc(C(=O)Nc2cccc(OCC(=O)O)c2)c1,0,0,0,0,35µM
O=C(O/N=C1/CCCc2occc21)c1ccccc1,0,0,0,0,13µM
O=C(Cn1ncc2c([nH]c3ccccc32)c1=O)Nc1cc(F)ccc1F,-,-,0,0,-
Cc1ccc2c(C(=O)CN3CCC(C(N)=O)CC3)c(C)[nH]c2c1,-,-,-,35µM,0
Cc1nc2sc(C(=O)Nc3ccc(F)cc3)c(N)c2c(-c2ccc(Br)cc2)c1C(=O)Nc1ccc(Cl)cc1,-,-,0,0,-
CC(C)(C)c1cc(NC(=O)CCl)n(-c2ccccc2)n1,0,0,0,13µM,0
CC(=O)c1cc2c(cc1NC(=O)CCCC(=O)O)OCO2,0,0,0,0,0
c1cnc2cc3c(cc2n1)[C@@H]1CNC[C@@H]3C1,-,-,0,-,-
CCOC(=O)C1CCN(C(=O)CCc2ccccc2)CC1,0,0,0,89µM,0
Cc1[nH]c(=S)c(C#N)c(-c2ccccc2)c1C(=O)Nc1ccccc1,0,0,?,0,0
C=CCc1ccc(O)c(-c2cc(CC=C)ccc2O)c1,0,?,0,56µM,0
COc1cc(OC)c(C2Nc3cccc4cccc(c34)N2)c(OC)c1,0,0,0,?,0
O=C(O)CCn1cc(C=C2C(=O)NC(=S)NC2=O)c(-c2ccccc2)n1,0,0,?,79µM,0
O=C(CC(c1ccccc1)c1ccco1)N1CCCCC1 (stereo not drawn),-,-,-,?,0
Cc1ccc(C)c(SCC(=O)OCC(=O)c2ccco2)c1,0,0,0,40µM,0
SMILES,AMA1-RON2 inh,RE007 growth inh,TbPYK inhibitor,Sm TGR block,LmPK inh
CC(c1ccc(Cl)cc1)n1c(-c2ccc3ccccc3n2)n[nH]c1=S (stereo not drawn),0,0,0,0,0
CCC1CCC(C(=O)NNC(=O)c2cc(-c3ccco3)[nH]n2)CC1 (stereo not drawn),0,0,0,22µM,0
Cc1cc(C(=O)OCC(=O)N2CC(C)CC(C)C2)c(C)o1 (stereo not drawn),0,0,0,25µM,0
Cc1ccccc1NC(=O)Cn1c(CCC(=O)O)ccc1-c1cccs1,0,0,0,40µM,0
O=C(CSc1ncccn1)NCc1ccc2c(c1)OCO2,0,0,0,0,0
Oc1ccc(CNCc2ccc3c(c2)OCO3)c2cccnc12,-,-,-,5.6µM,-
Cc1oc(-c2ccccc2F)nc1CS(=O)(=O)CC(=O)N1CCOCC1,0,0,0,45µM,0
CC(Cl)C(=O)Nc1cc(C(C)(C)C)nn1-c1ccccc1 (stereo not drawn),0,0,0,0,0
O=C(CSc1nnc(Cc2cccs2)n1Cc1ccco1)Nc1ccc(Br)cc1,0,0,0,20µM,0
COc1cccc(NC(=O)CSc2nc3ccc(NC(=O)c4ccco4)cc3s2)c1,-,-,0,0,-
CC(=O)Oc1cc2cccc(OC(C)=O)c(=O)c2c(OC(C)=O)c1OC(C)=O,1.8µM,?,0,?,0
Cc1c(Cl)cccc1NC(=O)Cn1c(CCC(=O)O)ccc1-c1ccccc1,0,0,0,?,0
CC1(C)CC2CC(C)(CN2/C=C2/CCCCC2=O)C1 (stereo not drawn),0,0,0,35µM,0

# Screens from PubChem.
